Several values for one entry are separate records, joined by “and”; a condition that tells them apart may be missing. Equal values may be shown once. Results filed as inconclusive are left out. Entries that show only a call come without a potency. More than one record can exist for a structure, and the calls need not agree. Activity calls are given as the source filed them. Unless noted, calls come from the whole dose curve; as a rule, active = well fitted curve in the direction sought with a large enough effect; inconclusive = small, poorly fitted or top-dose-only effect, or another doubt; inactive = no such curve, though single readings can be large; an effect the other way counts as inactive or inconclusive.
Legend:
[1] = Primary qHTS for small molecule stabilizers of the endoplasmic reticulum resident proteome: Secreted ER Calcium Modulated Protein (SERCaMP) assay (AID 1508630)
Summary of the method: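 GLuc-SERCaMP-expressing SH-SY5Y cells, pretreated 16 h with compound, are challenged with thapsigargin to empty ER calcium stores; after 4 h, coelenterazine is added directly to the medium and luminescence is imaged.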

[2] = target: Protein phosphatase 1D (Homo sapiens) (UniProt O15297); test: RapidFire Mass Spectrometry qHTS Assay for Modulators of WT P53-Induced Phosphatase 1 (WIP1) (AID 1347424);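 note: amount of dephosphorylated VEPPL-S-QETFS peptide product formed by WIP1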; note: potency is the fitted concentration of half-maximal effect
Summary of the method: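 10 nM WIP1 preincubated with compounds 1 hr at room temperature in pH 7.5 Tris buffer with 30 mM MgCl2, 1 mM TCEP; 2 uM VEPPL-pS-QETFS phosphopeptide for 5 min, formic acid quench; dephosphorylated product quantified by RapidFire MS against labelled standard.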

[3] = target: Protein phosphatase 1D (Homo sapiens) (UniProt O15297); test: Rhodamine-PBP qHTS Assay for Modulators of WT P53-Induced Phosphatase 1 (WIP1) (AID 1347425)
Summary of the method: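 The read-out is the change in Rhodamine-PBP fluorescence (f1 - f0, ex 525/em 598 nm) as Pi is released, read each minute for 11 min. Final reaction: 5 nM WIP1, 10 uM phosphopeptide VEPPL-pS-QETFS, 10 uM Rh-PBP, 50 mM Tris-HCl pH 7.5, 30 mM MgCl2. Compound was preincubated with enzyme for 1 hour at room temperature.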

[4] = target: Calcium and integrin-binding protein 1 (Homo sapiens) (UniProt Q99828); test: Primary qHTS for Identification of Calcium Integrin Binding Protein 1 (CIB1) Competitor (AID 1508620); note: potency is the fitted concentration of half-maximal effect
Summary of the method: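 Fluorescence polarization competition: GST-tagged CIB1 (1 uM final) preincubated with compound 15 min at room temperature, then FITC-labelled alphaIIb peptide (100 nM final) added. After 15 min at room temperature, polarization read at Ex 480/Em 540.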

[5] = target: Cytochrome P450 2D6 (Homo sapiens) (UniProt P10635); test: Cytochrome P450 family 2 subfamily D member 6 (CYP2D6) small molecule antagonists: luciferase biochemical (cell-free) qHTS assay (AID 1645840; active = well fitted curve in the direction sought with a large enough effect in the repeat runs; an effect the other way counts as inactive or inconclusive; note: nearly all actives have a fitted effect of over 55% in size; note: potency is the fitted concentration of half-maximal effect)
Summary of the method: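 P450-Glo luminescent screen: recombinant CYP2D6 enzyme–proluciferin substrate mix preincubated with compound 10 min at room temperature, then NADPH regeneration added for 1 h at room temperature. Detection reagent added for 20 min; luciferin light read as relative luminescence units.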

[6] = target: Cytochrome P450 2C9 (Homo sapiens) (UniProt P11712); test: Cytochrome P450 family 2 subfamily C member 9 (CYP2C9) small molecule antagonists: luciferase biochemical (cell-free) qHTS assay (AID 1645842; active = well fitted curve in the direction sought with a large enough effect in the repeat runs; an effect the other way counts as inactive or inconclusive; note: nearly all actives have a fitted effect of over 55% in size; note: potency is the fitted concentration of half-maximal effect)
Summary of the method: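 Luminescence, after 20 min with luciferin detection reagent, reflected CYP2C9 turnover during a 1 h NADPH-driven reaction at 37C. Enzyme-substrate mix contained 0.4% bovine serum albumin and was preincubated with compound 10 min at room temperature.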

[7] = Primary qHTS for inhibitors of nuclear receptor binding SET domain protein 2 (NSD2) in an isogenic RCH-ACV NSD2 p.E1099K mutant (9B) (AID 1645876); note: nearly all actives have a fitted effect of over 70% in size; note: potency is the fitted concentration of half-maximal effect
[8] = Primary qHTS for inhibitors of nuclear receptor binding SET domain protein 2 (NSD2) in an RCH-ACV wild type WT cells (2C) (AID 1645877); note: nearly all actives have a fitted effect of over 70% in size; note: potency is the fitted concentration of half-maximal effect
[9] = Primary qHTS for inhibitors of La Crosse Virus (LACV) - induced cell death in SH-SY5Y cells (AID 1508616); note: potency is the fitted concentration of half-maximal effect
Summary of the method: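 SH-SY5Y cells (6000/well) plated 24 h, then given compounds by pin transfer and LACV at 0.01 MOI for 6 days at 37C. Viability measured by ATPLite luminescence, normalized to infected DMSO and uninfected DMSO.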

[10] = A High-Content qHTS Against Drug Library for the Identification of Small Molecules that Inhibit DYT1 Early Onset Primary Dystonia-Associated Cell Pathology (AID 1645839; calls by dose curve; note: series mostly up to about 46 µM)
Summary of the method: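 Flp-In T-REx 293 cells with tetracycline-inducible EGFP-delE hTOR1A (WT EGFP-hTOR1A as reference), 800 cells/well; compound added with tetracycline, 48 h at 37 C. Fixed, permeabilized cells imaged; %pathology (punctate TorsinA) primary, cell count counterscreen.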

[11] = target: Single-stranded DNA cytosine deaminase (Homo sapiens) (UniProt Q9GZX7); test: Validation qHTS assay for inhibitors of Activation Induced Cytidine Deaminase (AID): AID signal (AID 1347429)
Summary of the method: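 FRET deamination assay: 1 uM AID (4/3x stock) with UDG, compound up to 114 uM, then 250 nM DJC20/DJC23 substrate (4x stock) for 4 hr at room temperature. NaOH added, 30 min; fluorescence read 540/590 nm.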

[12] = target: N-terminal Xaa-Pro-Lys N-methyltransferase 1 (Homo sapiens) (UniProt Q9BV86); test: Confirmatory qHTS for Inhibitors of N-terminal methyltransferase 1 (NTMT1): MTaseGlo Assay (AID 1645874); note: potency is the fitted concentration of half-maximal effect; nearly all actives have a fitted effect of over 65% in size
Summary of the method: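 qHTS format: NTMT1 125 nM, SAM 100 uM, peptide SPKRIA 1 uM final; 15 min compound preincubation, 30 min reaction at room temperature. MTase-Glo luminescence.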

Chain of Cytochrome P450 2C9 (Homo sapiens) (P11712 whole entry, looked up): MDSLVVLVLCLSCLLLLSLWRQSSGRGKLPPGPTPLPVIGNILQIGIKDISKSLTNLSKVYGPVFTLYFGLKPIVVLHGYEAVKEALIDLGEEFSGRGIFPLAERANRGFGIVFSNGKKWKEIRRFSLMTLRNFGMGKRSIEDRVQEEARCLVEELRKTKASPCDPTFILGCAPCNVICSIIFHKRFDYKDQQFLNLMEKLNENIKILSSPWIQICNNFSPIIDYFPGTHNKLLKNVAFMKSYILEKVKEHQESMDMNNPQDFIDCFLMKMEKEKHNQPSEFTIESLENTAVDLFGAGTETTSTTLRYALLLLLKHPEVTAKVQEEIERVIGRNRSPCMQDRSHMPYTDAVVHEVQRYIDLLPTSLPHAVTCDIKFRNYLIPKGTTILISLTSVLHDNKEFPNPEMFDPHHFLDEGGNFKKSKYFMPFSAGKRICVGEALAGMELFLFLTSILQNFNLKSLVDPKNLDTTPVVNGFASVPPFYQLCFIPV
Chain of Cytochrome P450 2D6 (Homo sapiens) (P10635 whole entry, looked up): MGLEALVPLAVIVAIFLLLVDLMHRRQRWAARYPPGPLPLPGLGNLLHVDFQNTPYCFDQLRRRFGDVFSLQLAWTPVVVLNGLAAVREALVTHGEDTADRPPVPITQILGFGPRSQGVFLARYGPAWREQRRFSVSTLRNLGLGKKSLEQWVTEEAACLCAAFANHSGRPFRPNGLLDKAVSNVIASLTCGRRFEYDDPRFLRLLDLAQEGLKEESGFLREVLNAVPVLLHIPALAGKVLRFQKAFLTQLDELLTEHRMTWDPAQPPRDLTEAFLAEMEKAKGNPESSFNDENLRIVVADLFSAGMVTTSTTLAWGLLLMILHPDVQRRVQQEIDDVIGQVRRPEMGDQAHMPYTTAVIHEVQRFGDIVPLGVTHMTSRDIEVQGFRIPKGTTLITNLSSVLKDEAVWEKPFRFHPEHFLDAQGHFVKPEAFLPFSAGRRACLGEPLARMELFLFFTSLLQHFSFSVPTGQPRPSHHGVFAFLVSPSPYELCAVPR
Chain of Calcium and integrin-binding protein 1 (Homo sapiens) (Q99828 whole entry, looked up): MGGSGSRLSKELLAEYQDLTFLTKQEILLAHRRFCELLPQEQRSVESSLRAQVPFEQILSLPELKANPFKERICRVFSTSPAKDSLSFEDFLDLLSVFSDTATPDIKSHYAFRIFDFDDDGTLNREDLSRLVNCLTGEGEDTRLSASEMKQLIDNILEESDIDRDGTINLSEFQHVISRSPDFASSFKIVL
Chain of Protein phosphatase 1D (Homo sapiens) (O15297 whole entry, looked up): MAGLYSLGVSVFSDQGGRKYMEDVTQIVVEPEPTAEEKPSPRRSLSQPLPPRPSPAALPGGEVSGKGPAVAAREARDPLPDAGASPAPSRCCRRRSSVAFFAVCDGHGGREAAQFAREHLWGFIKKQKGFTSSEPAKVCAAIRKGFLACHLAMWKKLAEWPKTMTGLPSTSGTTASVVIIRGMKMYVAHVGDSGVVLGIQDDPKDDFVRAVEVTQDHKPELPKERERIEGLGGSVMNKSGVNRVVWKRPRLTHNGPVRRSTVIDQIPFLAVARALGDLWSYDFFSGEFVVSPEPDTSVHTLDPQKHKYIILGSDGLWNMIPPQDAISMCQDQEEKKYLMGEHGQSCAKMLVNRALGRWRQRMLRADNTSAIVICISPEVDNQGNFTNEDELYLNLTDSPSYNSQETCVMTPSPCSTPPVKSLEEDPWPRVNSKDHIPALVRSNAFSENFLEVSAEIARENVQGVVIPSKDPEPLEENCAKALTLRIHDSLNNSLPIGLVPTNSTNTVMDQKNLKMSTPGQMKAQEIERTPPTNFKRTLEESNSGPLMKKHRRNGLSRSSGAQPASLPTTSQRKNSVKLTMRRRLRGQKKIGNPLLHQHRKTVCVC
Chain of Single-stranded DNA cytosine deaminase (Homo sapiens) (Q9GZX7 whole entry, looked up): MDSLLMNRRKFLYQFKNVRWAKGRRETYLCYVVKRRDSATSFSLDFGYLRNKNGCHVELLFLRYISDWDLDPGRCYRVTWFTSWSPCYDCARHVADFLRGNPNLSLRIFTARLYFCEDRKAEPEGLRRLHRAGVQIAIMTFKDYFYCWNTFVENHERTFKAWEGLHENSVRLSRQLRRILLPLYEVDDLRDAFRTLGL
Chain of N-terminal Xaa-Pro-Lys N-methyltransferase 1 (Homo sapiens) (Q9BV86 whole entry, looked up): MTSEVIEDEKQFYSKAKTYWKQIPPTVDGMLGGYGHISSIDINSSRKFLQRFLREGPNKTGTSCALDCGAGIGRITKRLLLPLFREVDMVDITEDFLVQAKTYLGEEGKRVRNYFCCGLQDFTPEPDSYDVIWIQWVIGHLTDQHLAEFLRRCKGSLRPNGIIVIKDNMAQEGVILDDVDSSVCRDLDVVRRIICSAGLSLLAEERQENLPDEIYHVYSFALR

Row | SMILES | Potency [1] | Potency [2] | outcome [3] | Potency [4] | Potency [5] | Potency [6] | Potency [7] | Potency [8] | Potency [9] | Potency [10] | outcome [11] | Potency [12]
1 | C[C@]12CCC(=O)C=C1CC[C@@H]1[C@H]2[C@@H](O)C[C@@]2(C)[C@H]1CC[C@]2(O)C(=O)CO | inactive |  |  |  |  |  |  |  |  |  |  | 
2 | CN(C)CCc1c[nH]c2ccc(Cn3cncn3)cc12 | inactive |  |  |  |  |  |  |  |  |  |  | 
3 | Cc1cc(C2CCCCC2)n(O)c(=O)c1 | inactive | inactive | inactive | inactive | inactive | inactive | 5.8 µM (active) and 266 nM (active) and 7.42 µM (active) | 3.26 µM (active) and 266 nM (active) and 4.68 µM (active) |  |  |  | 
4 | Cc1nc2n(c(=O)c1CCN1CCC(c3noc4cc(F)ccc34)CC1)CCCC2 | inactive | inactive | inactive |  | 2.75 µM (active) | inactive | inactive | inactive | inactive |  |  | 
5 | C[C@H](Cn1cnc2c(N)ncnc21)OCP(=O)(O)O | inactive |  |  | inactive |  |  |  |  |  |  |  | 
6 | CNC[C@@H](O)[C@@H](O)[C@H](O)[C@H](O)CO | inactive |  |  |  |  |  |  |  |  |  |  | 
7 | NS(=O)(=O)c1cc(C(=O)O)c(NCc2ccco2)cc1Cl | inactive | inactive | inactive | inactive |  |  | inactive |  | inactive | inactive |  | 
8 | NC(=O)Cc1cccc(C(=O)c2ccccc2)c1N | inactive | inactive | inactive | inactive | inactive | inactive |  |  | inactive | inactive |  | 
9 | CCC[C@@H]1C[C@@H](C(=O)N[C@@H]([C@H]2O[C@H](SC)[C@H](O)[C@@H](O)[C@H]2O)[C@@H](C)O)N(C)C1 | inactive | inactive | inactive | inactive | inactive | inactive |  |  | inactive |  |  | 
10 | COCCCOc1ccnc(CS(=O)c2nc3ccccc3[nH]2)c1C (stereo not given) | inactive | inactive | inactive | 39.8 µM (active) and inactive | inactive | inactive and 15.1 µM (active) | inactive |  | inactive | inactive |  | 
11 | Cc1nc(Nc2ncc(C(=O)Nc3c(C)cccc3Cl)s2)cc(N2CCN(CCO)CC2)n1 | inactive | inactive | inactive | inactive | inactive | inactive | 0.7 nM (active) and 12.9 nM (active) and 20.9 nM (active) |  | inactive |  |  | 
12 | Clc1ccc(C(Cn2ccnc2)OCc2ccc(Sc3ccccc3)cc2)c(Cl)c1 (stereo not given) | inactive | inactive | inactive | inactive | 0.155 µM (active) | 2.75 µM (active) | 18.6 µM (active) |  | inactive |  |  | 
13 | CN(c1nccc(=O)[nH]1)C1CCN(c2nc3ccccc3n2Cc2ccc(F)cc2)CC1 | inactive | inactive | inactive | inactive | 12.3 µM (active) |  |  |  | inactive |  |  | 
14 | CCCOc1ccc2nc(NC(=O)OC)[nH]c2c1 | inactive | inactive | inactive | inactive | inactive | inactive | 411 nM (active) and 417 nM (active) | 366 nM (active) and 263 nM (active) | inactive | inactive |  | 
15 | O=C(CS(=O)Cc1ccco1)NCC=CCOc1cc(CN2CCCCC2)ccn1 (stereo not given) |  |  |  | inactive |  |  |  |  |  |  |  | 
16 | CN(C)[C@@H](CCOc1cccc2ccccc12)c1ccccc1 | inactive | inactive | inactive | inactive | 347 nM (active) and 849 nM (active) | 15.5 µM (active) and 21.3 µM (active) |  | 23.7 µM (active) | inactive |  |  | 
17 | CC1=C(C(=O)O)N2C(=O)[C@@H](NC(=O)[C@H](N)C3=CCC=CC3)[C@H]2SC1 | inactive | inactive | inactive | inactive | inactive | inactive | inactive |  | inactive |  |  | 
18 | N=C(N=C(N)N)N1CCOCC1 | inactive | inactive | inactive | inactive | inactive | inactive | inactive |  | inactive | inactive |  | 

Row | SMILES | Potency [1] | Potency [2] | outcome [3] | Potency [4] | Potency [5] | Potency [6] | Potency [7] | Potency [8] | Potency [9] | Potency [10] | outcome [11] | Potency [12]
19 | O=C1CCc2ccc(OCCCCN3CCN(c4cccc(Cl)c4Cl)CC3)cc2N1 | inactive | inactive | inactive | inactive |  |  | inactive |  | inactive |  |  | 
20 | COC(=O)N[C@H](C(=O)N[C@@H](Cc1ccccc1)[C@@H](O)CN(Cc1ccc(-c2ccccn2)cc1)NC(=O)[C@@H](NC(=O)OC)C(C)(C)C)C(C)(C)C | inactive | inactive | inactive |  |  |  |  |  | inactive |  |  | 
21 | CCCCc1ccc2nc(NC(=O)OC)[nH]c2c1 | inactive | inactive | inactive |  |  | inactive | 53.1 nM (active) and 166 nM (active) | 47.3 nM (active) and 118 nM (active) | inactive |  |  | 
22 | O=C(OC1C[C@H]2CC[C@@H](C1)[N+]21CCCC1)C(O)(c1ccccc1)c1ccccc1 (stereo not given in full) | inactive | inactive | inactive | inactive | 6.17 µM (active) | inactive |  |  | inactive | inactive |  | 
23 | Cc1cc(=O)c2c(O)c3c(O)cc(=O)c4c3c3c(cc(O)c1c23)C(C)(C)C=4O | inactive | inactive | inactive |  | inactive | inactive | inactive |  | inactive |  |  | 
24 | OC(CN1CCN(c2cccc(Cl)c2)CC1)C(c1ccccc1)c1ccccc1 (stereo not given) | inactive |  |  | inactive |  |  |  |  | inactive |  | inactive | 
25 | Cc1ccc(C(=O)c2cc(O)c(O)c([N+](=O)[O-])c2)cc1 | inactive | inactive | inactive | inactive | inactive | 5.49 µM (active) |  |  | inactive |  |  | 
26 | CCCCCCCCOc1ccccc1C(=O)Nc1ccc(C(=O)OCC[N+](C)(CC)CC)cc1 | inactive | inactive | inactive |  | 17.4 µM (active) | 1.55 µM (active) |  |  | inactive |  |  | 47.8 µM (active)
27 | COc1cc(C(C)=O)ccc1OCCCN1CCC(c2noc3cc(F)ccc23)CC1 | inactive | inactive | inactive | inactive | 5.49 µM (active) | inactive |  |  | inactive |  |  | 
28 | CC(C)c1ccc2oc3nc(N)c(C(=O)O)cc3c(=O)c2c1 | inactive | inactive | inactive |  | 13.8 µM (active) | 13.8 µM (active) | inactive |  |  |  |  | 
29 | C=C(c1ccc(C(=O)O)cc1)c1cc2c(cc1C)C(C)(C)CCC2(C)C | inactive | 4.47 µM (active) |  | inactive | inactive |  | inactive |  | inactive |  |  | 
30 | CC[C@]1(O)C[C@H]2CN(CCc3c([nH]c4ccccc34)[C@@](C(=O)OC)(c3cc4c(cc3OC)N(C=O)[C@H]3[C@@](O)(C(=O)OC)[C@H](OC(C)=O)[C@]5(CC)C=CCN6CC[C@]43[C@@H]65)C2)C1 | inactive | inactive | inactive | inactive |  | inactive | 7.5 nM (active) and 59 nM (active) | 6.7 nM (active) and 29.5 nM (active) | 100 nM (active) |  |  | 
31 | Cc1ccc(NC(=O)c2ccc(CN3CCN(C)CC3)cc2)cc1Nc1nccc(-c2cccnc2)n1 | inactive | inactive | inactive |  | inactive | inactive and 23.9 µM (active) | 15 µM (active) and 20.6 µM (active) and 18.6 µM (active) | 13.3 µM (active) and 18.4 µM (active) and 16.6 µM (active) | inactive |  |  | 
32 | CN1C(C(=O)Nc2ccccn2)=C(O)c2sccc2S1(=O)=O | inactive | inactive | inactive | inactive | inactive | 12.3 µM (active) | inactive | inactive | inactive | inactive |  | 
33 | C=CCc1cc(OC)c(O)c(C(=O)NCCO)c1 | inactive | inactive | inactive |  | inactive | inactive |  |  | inactive |  |  | 
34 | CC(=O)Nc1ccc(O)cc1 | inactive | inactive | inactive |  | inactive | inactive |  |  |  |  |  | 
35 | Nc1cccc2c1CN(C1CCC(=O)NC1=O)C2=O (stereo not given) | inactive | inactive | inactive | inactive |  |  | inactive | inactive | inactive |  |  | 
36 | Cc1ccc(Nc2nccc(N(C)c3ccc4c(C)n(C)nc4c3)n2)cc1S(N)(=O)=O | inactive | inactive | inactive | inactive |  | 15.5 µM (active) | 5.31 µM (active) and 1.83 µM (active) and 4.17 µM (active) |  | inactive |  |  | 
